TCR act: activates T cell receptor signaling; primary human leukocytes, anti-CD3, IL-2 HTRF, 48 h; Potency, µM (titrated, usually from 9.22 µM), most hits filed as activators; 330,000 tested, under 10 active; AID 504894
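Human primary leukocytes + a-CD3 beads + cpd, 48 hr; IL-2 in supernatant by HTRF (ex 320nm / em 665nm). No co-stimulatory signal supplied.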
IMPase Li inh: membrane-permeable IMPase blocker, potentiated with lithium; 210,000 tested, 0.35% active; AID 1457; Potency, µM (series often up to 59.4 µM), most hits filed as inhibitors; CHO-M1 cells, IP1 TR-FRET (IP-One), carbachol + lithium;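 also: IP1 builds up when IMPase is blocked and the TR-FRET signal falls; nearly all actives have a fitted effect of over 50% in size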
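IP1 accumulation measured by competitive TR-FRET in lysed CHO-M1 cells after 30 min compound exposure at 37C, with a small lithium addition to potentiate weak responses. Hill-equation AC50 from ratio and donor-channel data.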
LMNA splice mod: LMNA splicing modulation | HeLa LMNA splicing GFP/RFP minigene ratio, 48 h | AID 1487 | Potency, µM (series often up to 46.1 µM), actives largely listed as inhibitors | 200,000 tested, 0.01% active; active = well fitted inhibition curve with a large enough effect in the signal ratio, with a control signal flat, not every such curve was filed as active; inconclusive = small, poorly fitted or top-dose-only effect, or effect the other way, or a change in a side signal; the % refers to the signal ratio
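S3 HeLa cells stably expressing lamin A-EGFP splicing minigene plus DsRed2, 600 cells/well, 48 h compound exposure at 37C. Laser-scanning cytometry; analysed as GFP (500-530 nm)/RFP (575-640 nm) total intensity ratio; 0.5% DMSO vehicle.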
Luc counter: Kinase-Glo luciferase inhibition (counter-screen). 200,000 tested, 0.28% active. Potency, µM (doses to about 38.3 µM), actives largely listed as inhibitors. Q27757. Kinase-Glo luciferase, ATP luminescence, 8 min; also: nearly all actives have a fitted effect of over 60% in size
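Substrate mix (final 50 mM imidazole pH 7.2, 50 mM KCl, 7 mM MgCl2, 10 uM ATP, 0.01% Tween 20, 0.05% BSA) plus pin-tool compound, then Kinase-Glo detection mix; 8 min ambient, luminescence read.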
Numbers stand for hits; - = inactive; ? = inconclusive; . = not tested or not shown; [ ] = dose if it differs, or a comment. An excerpt weighted towards active compounds, which were near 0.34% of everything screened. Unless noted, calls follow the shape of the dose curve; as a rule, active = well fitted curve in the direction sought with a large enough effect; inconclusive = small, poorly fitted or top-dose-only effect, or another doubt; inactive = no such curve, though single readings can be large; an effect the other way counts as inactive or inconclusive.

SMILES | TCR act | IMPase Li inh | LMNA splice mod | Luc counter
O=C(Cc1ccc(NC(=O)N2CCCCc3ccccc32)cc1)NCc1ccccc1 | . | . | - | .
CCc1ccc(C(=O)NNC(=O)c2ccc(=O)n(C)n2)cc1 | - | . | . | .
O=C(N/N=C/c1ccccc1)c1[nH]ncc1Br | - | - | - | 6.3µM
O=C(/C=C/Nc1ccc(F)cc1F)c1cccs1 | - | - | - | 7.9µM
CC[C@H]1NC(=O)c2cc(S(N)(=O)=O)c(Cl)cc2N1 | . | - | ? | -
O=C(NN=Cc1cc(Br)c(O)c(Br)c1)c1ccccc1NS(=O)(=O)c1cccs1 | - | . | . | .
CC1Cc2ccccc2N1C(=O)COc1nc2ccccc2nc1N1CCOCC1 (stereo not drawn) | - | 25µM | - | -
Cc1cccc(C(=O)n2c(=S)nc3ccccn32)c1 | - | - | - | 14µM
COc1ccc(OC)c(S(=O)(=O)N/N=C(/C)c2ccc3c(c2)OCO3)c1 | - | . | . | .
O=C(c1ccco1)N1N=C(c2ccc(Br)cc2)CC1(O)C(F)(F)F (stereo not drawn) | - | - | ? | -
CN(C)C1C(=O)C(C(N)=O)=C(O)[C@@]2(O)C(=O)C3=C(O)c4c(O)ccc(Cl)c4C(O)[C@H]3C[C@@H]12 (stereo partly drawn) | . | - | . | -
COc1ccc(/C(O)=C2\C(=O)C(=O)N(c3cc(C)on3)C2c2ccccc2OC)cc1C (stereo not drawn) | - | . | - | .
COc1ccccc1-c1n[nH]c(=S)o1 | - | ? | - | -
COc1ccc(C2/C(=C(\O)c3ccc4c(c3)OCCO4)C(=O)C(=O)N2Cc2cccnc2)cc1 (stereo not drawn) | - | . | . | .
Cc1ccc2cc(C#N)c(SCC(=O)NCC3CCCO3)nc2c1 (stereo not drawn) | - | 10µM | - | -
COC(=O)c1cc(Cl)c(NC(=O)/C=C/c2ccc(OC)c(OC)c2)cc1OC | . | 10µM | - | -
COc1ccc2[nH]c3c(Cl)ncnc3c2c1 | - | . | - | .
COc1ccccc1Nc1nnc(SCC2CCCCO2)s1 (stereo not drawn) | - | - | . | 8.9µM
Cc1cc(NC(=O)NC(=O)c2ccccc2NC(=O)C(C)N)ccc1Oc1ncc(Br)cn1 (stereo not drawn) | - | . | . | .
Cn1cc(S(=O)(=O)N2CCOCC2)cc1C(=O)NCc1ccccc1Cl | - | . | . | .
COc1cccc2c(=O)n(CC(=O)Nc3ccc(F)cc3)ccc12 | - | ? | - | -
COC(=O)c1ccc(SCC(=O)NC2CCCCC2)c([N+](=O)[O-])c1 | - | 11µM | - | -
Cc1ccc(C2C(C(=O)c3ccco3)=C(O)C(=O)N2c2nnc(C)s2)cc1 (stereo not drawn) | - | 10µM | - | -
C/C(=N/NC(=O)c1ccccn1)c1ccc(O)cc1 | - | . | . | .
COc1ccc(OCC(=O)Nc2cc(-c3nn(C)c(=O)c4ccccc34)ccc2OC)cc1 | . | 7.9µM | ? | -
SMILES | TCR act | IMPase Li inh | LMNA splice mod | Luc counter
N#CC1(NC(=O)COC(=O)c2ccccc2[N+](=O)[O-])CCCCC1 | - | . | . | .
Cc1nonc1C(=O)N/N=C/c1cccc(O)c1 | - | - | - | 8.9µM
COc1ccc(-n2cc(-c3ccc(Br)cc3)[nH]c2=S)cc1 | - | 11µM | . | -
C(=N\Nc1nc(-c2cccnc2)nc2ccccc12)/c1ccccc1 | - | . | . | .
Cc1cc(C)nc(N/N=C/c2sccc2C)n1 | - | - | ? | -
CCc1ccccc1NC(=O)c1ccc2c(O)c(S(=O)(=O)c3ccc(OC)cc3)c(=O)[nH]c2c1 | - | . | . | .
O=C(Nc1ccc(-c2cn3ccccc3n2)cc1)c1ccco1 | - | - | - | 10µM
Cc1ccc(-c2cc3c(nn2)-c2ccccc2C3=O)cc1 | - | . | . | .
Cc1cccc(Sc2c([N+](=O)[O-])ncn2C)c1 | - | 7.9µM | - | -
N#Cc1ccc(Oc2ccc(-c3cnc4ccccc4n3)cc2)cc1C#N | - | 2.8µM | - | -
COc1cccc(CN2CC(O)=C(c3nc(-c4ccc(Cl)cc4)cs3)C2=N)c1 | - | 5.6µM | - | -
COc1ccc(C(=O)NC(C)c2nnc(SCC(=O)NC3CCCC3)n2C)cc1 (stereo not drawn) | - | . | . | .
COc1cccc(NC(=O)CSc2nc3c(c(-c4ccco4)c2C#N)CCCC3)c1 | . | 11µM | - | -
Cc1nnc(NC(=O)COc2ccccc2)s1 | - | - | - | -
c1ccc2nc(-c3nc4ccccc4[nH]3)ccc2c1 | - | - | - | 8.9µM
COc1ccc(C(=O)Nc2ccccc2C(N)=O)cc1 | . | - | - | ?
O=C(Nc1ccc(-c2nc3ccccc3[nH]2)cc1)C1CCCO1 (stereo not drawn) | - | - | - | 4µM
Cc1coc2cc3oc(=O)ccc3cc12 | - | . | . | .
COc1ccccc1-c1cc(-c2ccccc2)nc(SC(C(N)=O)c2ccccc2)c1C#N (stereo not drawn) | - | 7.9µM | - | -
CCOc1ccc(C2C(C(=O)c3ccco3)=C(O)C(=O)N2Cc2cccnc2)cc1OC (stereo not drawn) | - | 11µM | - | -
Cn1c(=O)c(-c2ccc(Cl)cc2)nc2cnc(Oc3ccccc3)nc21 | . | 11µM | . | -
Cc1ccnc2nc(C(=O)Nc3ccc4c(c3)OCO4)nn12 | - | - | - | 13µM
O=C(COC(=O)c1ccc(Cl)c(S(=O)(=O)N2CCc3ccccc3C2)c1)Nc1ncc(Cl)cc1Cl | - | - | - | -
COc1cc(C2C(C(=O)c3ccco3)=C(O)C(=O)N2Cc2ccccc2)ccc1O (stereo not drawn) | - | . | . | .
CCOC(=O)C1C(=O)CC(C)(O)C(C(=O)OCC)C1c1ccc([N+](=O)[O-])cc1 (stereo not drawn) | - | . | . | .
SMILES | TCR act | IMPase Li inh | LMNA splice mod | Luc counter
CCc1ccc(OCc2nc(-c3ccccn3)no2)c(Br)c1 | - | - | - | -
CN(C)c1ccc(-c2nc(N(C)C)c3ccccc3n2)cc1 | . | - | 13µM | -
O=C(N=c1nc2ccccn2s1)c1ccccc1 | . | - | - | 2.5µM
COc1ccc2[nH]c3c(=S)nc[nH]c3c2c1 | - | 2.8µM | . | -
Oc1ccc(/C=N/Nc2nccnc2Cl)cc1 | - | - | - | 3.5µM
COCCCN1C(=O)C(O)=C(C(=O)c2ccc(C)o2)C1c1cccc(Br)c1 (stereo not drawn) | - | 10µM | - | -
O=[N+]([O-])c1cccc(/C=N/Nc2ccccn2)c1 | - | - | . | -
Cc1ccc(C)c(NC(=O)c2cc3c([nH]c4ccccc43)c(C)n2)c1 | - | 11µM | - | -
COc1ccc(CNC(=O)COC(=O)c2cc(-c3ccc(Cl)s3)nc3ccccc23)cc1 | - | 10µM | - | -
CC(=O)c1sc(NC(=O)COc2ccc(C(C)C)c(C)c2)nc1C | - | 11µM | ? | -
Cc1ccc(-c2c(C#N)c(N)n(-c3ccc(C)cc3)c(=O)c2C#N)cc1 | - | ? | - | -
CCc1cccc(C)c1NC(=O)CSc1nc2ccc(N3C(=O)c4ccccc4C3=O)cc2s1 | - | 16µM | ? | -
COc1cccc2c(=O)n(CC(=O)Nc3cccc(F)c3)ccc12 | - | 14µM | - | -
O=C(Nc1ccccn1)c1ccc2c(c1)OCO2 | - | - | - | 11µM
CCOc1ccc(NC(=O)CCNC(=O)C2CCN(S(=O)(=O)c3ccccc3)CC2)cc1 | - | . | . | .
CN(C)c1ccc(N/C=C/C(=O)c2ccco2)cc1 | - | - | - | 3.5µM
CC(=O)c1cccc(NC(=O)c2ccc(-n3c(C)nnc3C)cc2)c1 | . | . | - | .

Bioassay records deposited in PubChem BioAssay by National Center for Advancing Translational Sciences (NCATS).
